GLD-1 RNA inh: GLD-1-TGE RNA interaction inhibition (C. elegans) | Q17339 | purified GLD-1 + fluorescein TGE RNA, fluorescence polarization | inhibition, % at 5.96 µM | 320,000 tested, 0.44% active | AID 2280;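 active means percent inhibition above a per-plate cutoff, the plate mean of test compounds plus 3 SD, cut at about 30% in these data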
MEX-5 binding: C. elegans MEX-5 TCR-2 RNA binding activity; Q9XUB2; MEX-5/FITC-TCR2 RNA binding, fluorescence polarization; active compounds read low; activity score (negative = inhibition of binding), % at 10 µM; 300,000 tested, 0.38% active; AID 1832;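 active means inhibition past about -25% in most replicates, and total fluorescence under double the plate's negative control median, limit read from the data; inconclusive means replicates evenly split on the limit, or fluorescence at least double controls; inactive means too little inhibition in most replicates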
EBV gp42 inh: EBV gp42 inhibition; Q1HVG2; Fluorescence polarization binding assay, mP read-out; inhibition, % (tested at 21.74 µM); 220,000 tested, 0.42% active; in the data active means inhibition above about 50%
BCLXL inh: Bcl-xL (human) inhibition; Q07817; GST-Bcl-xL / FITC-Bim BH3 peptide fluorescence polarization; inhibition, % at 10.9 µM; 320,000 tested, 0.7% active; AID 2129;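 active means inhibition above the mean of all tested compounds plus 3 SD, cutoff set per campaign, cut at about 30% in these data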;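 further: inhibitors lower millipolarization by displacing the labeled peptide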
MCL1 BIM primary: disrupts human MCL1 binding to BIM-BH3 peptide | Q07820 | GST-MCL1 / FITC-Bim-BH3 fluorescence polarization | inhibition, % at 10.9 µM | 320,000 tested, 0.68% active | AID 2057;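 active means inhibition above the mean inhibition of all tested compounds plus 3 SD, set per campaign, cut at about 40% in these data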;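 further: higher means more loss of mP so more displacement of Bim peptide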
E coli Lon inh: inhibitors of E. coli Lon protease; AID 602123; purified E. coli Lon protease, fluorescence polarization; P0A9M0; inhibition, % at 7.94 µM; 360,000 tested, 0.42% active; in the data active means inhibition above about 13%, passing the limit was not always enough
Target sequence (P0A9M0 whole entry, looked up): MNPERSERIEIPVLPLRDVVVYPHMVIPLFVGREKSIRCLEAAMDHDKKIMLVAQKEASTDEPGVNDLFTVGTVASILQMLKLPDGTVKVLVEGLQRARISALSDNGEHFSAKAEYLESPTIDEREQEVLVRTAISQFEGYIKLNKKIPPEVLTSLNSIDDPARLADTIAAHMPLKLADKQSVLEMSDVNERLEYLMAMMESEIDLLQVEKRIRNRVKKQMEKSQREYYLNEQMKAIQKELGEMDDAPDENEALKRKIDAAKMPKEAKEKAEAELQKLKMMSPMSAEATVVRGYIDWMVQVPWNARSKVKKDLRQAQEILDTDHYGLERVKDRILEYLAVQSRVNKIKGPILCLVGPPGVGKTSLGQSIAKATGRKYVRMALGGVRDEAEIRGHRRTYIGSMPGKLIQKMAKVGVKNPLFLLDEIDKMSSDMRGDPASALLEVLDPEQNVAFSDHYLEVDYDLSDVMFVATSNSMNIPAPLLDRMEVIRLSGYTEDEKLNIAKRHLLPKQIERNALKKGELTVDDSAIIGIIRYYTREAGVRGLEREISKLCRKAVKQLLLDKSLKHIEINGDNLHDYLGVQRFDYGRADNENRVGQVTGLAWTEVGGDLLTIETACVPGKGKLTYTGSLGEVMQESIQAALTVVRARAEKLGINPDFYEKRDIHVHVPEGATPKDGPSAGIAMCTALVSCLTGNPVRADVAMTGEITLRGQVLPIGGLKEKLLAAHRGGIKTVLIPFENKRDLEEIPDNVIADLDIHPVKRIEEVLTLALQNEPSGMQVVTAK
Large screens that a line does not name were inactive. Hits are enriched below; roughly 1.4% of the tested compounds scored in any of these assays.

COc1ccc(C(=O)c2sc3nc(C)cc(-c4cccs4)c3c2N)cc1	MEX-5 binding -44, EBV gp42 inh 102 (no result: GLD-1 RNA inh, BCLXL inh, MCL1 BIM primary)
Fc1ccccc1C(c1nnnn1C1CCCC1)N1CCN(Cc2ccccc2)CC1 (centres undefined)	EBV gp42 inh 85.0
O=C(NNC(=O)c1cccc2ccccc12)c1ccc(Cl)cc1Cl	none (no result: GLD-1 RNA inh, MEX-5 binding, EBV gp42 inh, BCLXL inh, MCL1 BIM primary)
C(=N\Nc1ccccc1)/c1nc2ccccc2s1	none
CCN(CC)c1ccc(NC(=O)COC(=O)/C=C/c2nc3ccccc3s2)cc1	none
CCCCc1cc(=O)oc2cc(C)c(CN3CCCC3)c(O)c12	none
CCOc1cc(-c2cc(-c3ccc(C)cc3)nc(N)c2C#N)ccc1O	BCLXL inh 30.3
O=C(C1=NN(c2ccccc2)C2C(=O)N(c3ccccc3Cl)C(=O)C12)c1ccccc1 (centres undefined)	MEX-5 binding -28, EBV gp42 inh 53
CN1C(=O)C(CC(=O)O)S/C1=N\N=C\c1ccc(O)cc1O (centres undefined)	none
O=C(O)/C=C/C(=O)NCc1ccccc1	none
Cc1ccc(C(=O)COC(=O)CNC(=O)Cc2ccccc2)cc1	none (no result: EBV gp42 inh)
CCOC(=O)c1ccc(Oc2cc(C)nc(Cl)n2)cc1	none
COc1ncnc2c1ncn2CCCNCc1ccco1	none (no result: GLD-1 RNA inh, MEX-5 binding, EBV gp42 inh, BCLXL inh, MCL1 BIM primary)
COC(=O)c1cc2c(cc1NC(=O)CSCCc1ccccn1)OCO2	BCLXL inh 31
CCOC1=C2CN(S(=O)(=O)c3ccc(C)cc3)[C@@H](c3ccc(CC)cc3)C[C@H]2[C@H]2C(=O)N(c3ccccc3)C(=O)[C@H]2C1	none (no result: GLD-1 RNA inh, MEX-5 binding, EBV gp42 inh, BCLXL inh, MCL1 BIM primary)
CCN(CC)c1ccc(/C=C(\C#N)C(=O)c2ccc(Br)cc2)cc1	GLD-1 RNA inh 63.2, EBV gp42 inh active, BCLXL inh 52.4, MCL1 BIM primary 44.9
CS(=O)(=O)Nc1ccc(-c2cc(/C=C3\SC(N)=NC3=O)c[nH]c2=O)cc1	none (no result: EBV gp42 inh)
CC1CCN(c2nc3ccccc3nc2C(C#N)C(=O)NC2CCCCC2)CC1 (centres undefined)	MEX-5 binding -28.8 (no result: EBV gp42 inh, E coli Lon inh)
O=C(Cn1cnc2ccccc2c1=O)c1ccc(OC(F)F)cc1	none (no result: EBV gp42 inh)
Oc1cccc(/C=N/NC(=S)Nc2cccnc2)c1O	none
O=c1nc2s/c(=C\c3ccc(-c4ccccc4[N+](=O)[O-])o3)c(=O)n2nc1-c1ccccc1	EBV gp42 inh 176 (no result: GLD-1 RNA inh, BCLXL inh, MCL1 BIM primary)
CC1=C(C(=O)N2CCCCCC2)CC(CC(=O)NCCCCc2ccccc2)C(=O)N1Cc1ccccc1 (centres undefined)	none (no result: GLD-1 RNA inh, MEX-5 binding, EBV gp42 inh, BCLXL inh, MCL1 BIM primary)
CS(=O)(=O)NN1C(=O)c2ccccc2NC1c1cccc(O)c1 (centres undefined)	none
Cc1cc(C)c2c(N)c(C(=O)c3ccc(Cl)c(Cl)c3)sc2n1	none
Cc1cc(C)cc(OCC(=O)NNC(=O)c2cc(C)[nH]n2)c1	none
O=C1Nc2ccccc2C(=O)N2C[C@@H](O)C[C@H]12	none (no result: EBV gp42 inh)
CCOc1ccc(S(=O)(=O)c2c[nH]c3ccc(C)cc3c2=O)cc1	BCLXL inh 41 (no result: EBV gp42 inh)
CCCn1c(SCC(=O)NC2CCC(C)CC2)n[nH]c1=O (centres undefined)	BCLXL inh 40.9, MCL1 BIM primary 47.8 (no result: MEX-5 binding, EBV gp42 inh)
CSc1ccccc1NC(=O)CSc1nnnn1-c1ccccc1SC	none
CCc1ccccc1NC1=NCC(=O)N1C1CCCC1	none
CC1=Nc2nc(N3CCCCCC3)c(C#N)c3c4c(nc(c23)N1)N(c1ccc2ccccc2c1)C(=O)C4	none (no result: EBV gp42 inh)
Cc1cc2ccccn2c1C(=O)c1ccc(N/N=C/c2ccc(C(=O)O)cc2)c([N+](=O)[O-])c1	EBV gp42 inh 65.4 (no result: GLD-1 RNA inh, MEX-5 binding, BCLXL inh, MCL1 BIM primary)
CC(C)C[C@H]1COCCS(=O)(=O)N1Cc1ccc(Cl)c(Cl)c1	BCLXL inh 67 (no result: EBV gp42 inh)
CC(=O)c1c(C)[nH]c(C(=O)N2CCN(c3ccccn3)CC2)c1C	none (no result: EBV gp42 inh)
Cc1ccc(C)c(N2N=C(C(=O)N(CC(C)C)c3c(N)n(Cc4ccccc4)c(=O)[nH]c3=O)CCC2=O)c1	GLD-1 RNA inh 61 (no result: EBV gp42 inh)
CCOC(=O)c1ccc2nc(C)c(CCC(C)=O)c(Cl)c2c1	E coli Lon inh 19.6
CC(C)NC(=O)c1sc2nc(-c3cccs3)cc(-c3cccs3)c2c1N	EBV gp42 inh 64 (no result: E coli Lon inh)
O=C(c1cc2sccc2n1Cc1ccc(F)cc1)N1CCN(c2nc3ccccc3s2)CC1	BCLXL inh 79
CC1CCCCN1CCNC(=O)C1CCCN(c2ncnc3c2nc2n3CCCCC2)C1 (centres undefined)	BCLXL inh 39 (no result: EBV gp42 inh)
COc1cc([N+](=O)[O-])cc(/C=N/NC(=O)CC#N)c1O	MEX-5 binding -32 (no result: GLD-1 RNA inh, BCLXL inh, MCL1 BIM primary, E coli Lon inh)
O=C(NCCc1ccccc1F)C1CC(=O)N(c2ccc3c(c2)OCCO3)C1 (centres undefined)	none (no result: GLD-1 RNA inh, MEX-5 binding, EBV gp42 inh, BCLXL inh, MCL1 BIM primary)
O[C@@H]1CN(Cc2ccc(-n3cccn3)cc2)CC[C@H]1N1CCN(c2ccccc2F)CC1	none (no result: EBV gp42 inh)
O=C(NCCCO)c1ccc2nc(-c3ccco3)c(-c3ccco3)nc2c1	none (no result: GLD-1 RNA inh, MEX-5 binding, BCLXL inh, MCL1 BIM primary)
CCN(CC)CCN1C2=C(C(=O)CC(C)(C)C2)C(c2cccc(F)c2)C2=C1CC(C)(C)CC2=O	EBV gp42 inh 140
O=C(c1cc(F)ccc1F)C1CCCN(C(=O)CCc2cnccn2)C1 (centres undefined)	none
CC(C)(C)NC(=O)C1(C)CCC(=O)N1C1CC1 (centres undefined)	none (no result: GLD-1 RNA inh, MEX-5 binding, EBV gp42 inh, BCLXL inh, MCL1 BIM primary)
Nc1c(C(=O)Nc2nc3ccccc3s2)sc2nc(-c3cccs3)ccc12	MEX-5 binding -46
CCN(CC(=O)N1CCC(C(N)=O)CC1)S(=O)(=O)c1cc(Cl)ccc1Cl	none (no result: GLD-1 RNA inh, MEX-5 binding, EBV gp42 inh, BCLXL inh, MCL1 BIM primary)
COc1ccccc1O	none (no result: EBV gp42 inh)
Cc1ccc(CSC2=Nc3ccccc3C3=NC(CCC(=O)NCc4ccco4)C(=O)N23)cc1 (centres undefined)	none
CC1=C(C(=O)Nc2ccccc2)C(c2ccccc2[N+](=O)[O-])NC(=O)N1 (centres undefined)	BCLXL inh 35.7
Nc1sc2c(c1C(=O)NC1CCS(=O)(=O)C1)CCC2 (centres undefined)	BCLXL inh 31.5
O=C(O)CSc1c2c(nc3cc(C(=O)N4CCOCC4)ccc13)CCCC2	BCLXL inh 37
Oc1[nH]c2ccccc2c1N=Nc1ccc(F)cc1	MEX-5 binding -62
Cc1ccc(C)c(N2CCN(C(=O)c3cc4ccccn4n3)CC2)c1	MEX-5 binding -29.4, BCLXL inh 49.3, MCL1 BIM primary 44.1
Cc1cc(-c2cccs2)c2c(N)c(C(=O)c3ccc4c(c3)OCO4)sc2n1	EBV gp42 inh 133
COc1ccccc1CCC(=O)OCc1csc(CC(=O)Nc2ccccc2C)n1	MEX-5 binding -27 (no result: EBV gp42 inh)
CC(=O)N1N=C(c2ccccc2OC(=O)/C=C/c2ccccc2)CC1c1ccccc1 (centres undefined)	none (no result: E coli Lon inh)
O=C(O)c1ccc(-c2ccc(/C=C3\NC(=O)N(Cc4ccc(Cl)cc4)C3=O)o2)cc1Cl	MEX-5 binding -31.9 (no result: GLD-1 RNA inh, BCLXL inh, MCL1 BIM primary)
COc1cccc(NC(=O)c2ccc(NC(=O)C3CC(=O)OC34CCCCC4)cc2)c1 (centres undefined)	none

High-throughput results: PubChem, several laboratories
